{"source": "PubChem BioAssay AID624330", "about": "(Southern Research Specialized Biocontainment Screening …, 2012)", "note": "Screen size: about 340,000 compounds; about 2,100 (0.62%) were called active.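 The calls were made as follows: active = first-screen hits whose inhibition reached a set limit at any dose in the follow-up dose series; inconclusive = inhibition above the set first-screen limit but never retested; inactive = the rest.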 Only a sample is shown. Measured potencies and affinities stand elsewhere.", "data": [{"target": "Rac GTPase-activating protein 1 (Homo sapiens) (UniProt Q9H0H5)", "sequence (Q9H0H5 whole entry, looked up)": "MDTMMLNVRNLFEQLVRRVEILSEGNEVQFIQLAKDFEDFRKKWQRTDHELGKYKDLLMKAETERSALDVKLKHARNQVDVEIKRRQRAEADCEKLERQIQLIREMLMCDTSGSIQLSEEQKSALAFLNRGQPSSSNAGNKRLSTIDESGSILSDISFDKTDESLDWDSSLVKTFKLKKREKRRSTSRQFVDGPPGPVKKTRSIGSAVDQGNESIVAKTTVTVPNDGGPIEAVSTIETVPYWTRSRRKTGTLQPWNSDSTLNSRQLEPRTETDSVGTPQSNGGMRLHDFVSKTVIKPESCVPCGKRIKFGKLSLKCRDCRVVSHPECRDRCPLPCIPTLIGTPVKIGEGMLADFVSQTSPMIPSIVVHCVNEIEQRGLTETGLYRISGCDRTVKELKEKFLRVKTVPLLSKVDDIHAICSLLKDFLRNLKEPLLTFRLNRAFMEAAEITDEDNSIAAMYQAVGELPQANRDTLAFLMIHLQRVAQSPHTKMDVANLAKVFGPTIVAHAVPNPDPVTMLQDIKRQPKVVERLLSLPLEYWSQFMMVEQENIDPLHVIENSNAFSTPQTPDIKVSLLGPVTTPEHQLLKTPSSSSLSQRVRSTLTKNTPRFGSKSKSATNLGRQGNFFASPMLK", "test": "MgcRacGAP GTPase-activating activity inhibitors, confirmation, biochemical, ADP Hunter fluorescence, primary and confirmatory (AID 624330);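 also: fluorescence reports GDP produced by GAP-driven GTP hydrolysis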", "conditions": "MgcRacGAP-stimulated Rac1 GTP hydrolysis, at 30 µM, hits give high values, GST-tagged Rac1 F28L mutant substrate", "values": [{"smiles": "CCOc1ccc(Br)cc1CNc1ccc2c(c1)OCCO2", "inhibition": "24.3% (inactive)"}, {"smiles": "Cc1ccc(S(=O)(=O)NCc2ccco2)cc1C", "inhibition": "0.0567% (inactive)"}, {"smiles": "O=C(Cc1ccccc1[N+](=O)[O-])Nc1ccc2c(c1)OCCO2", "inhibition": "2.24% (inactive)"}, {"smiles": "COc1ccc(C(=O)CCNc2ccc3c(c2)OCCO3)cc1", "inhibition": "38.5% (inactive)"}, {"smiles": "O=C(NCc1cccs1)Nc1ccc2c(c1)OCO2", "inhibition": "-0.17% (inactive)"}, {"smiles": "O=C(O)CCNc1ccc2c(c1)OCCO2", "inhibition": "19.4% (inactive)"}, {"smiles": "O=C(NCc1cccs1)c1ccc2c(c1)OCCO2", "inhibition": "-0.21% (inactive)"}, {"smiles": "Cc1ccc(Nc2nc(N)c([N+](=O)[O-])c(NCc3ccco3)n2)cc1C", "inhibition": "2.81% (inactive)"}, {"smiles": "CCCn1c(=O)[nH]c(=O)c2c1nc(-c1ccc3c(c1)OCCO3)n2CCN1CCOCC1", "inhibition": "10.3% (inactive)"}, {"smiles": "O=S(=O)(c1ccccc1)N(Cc1ccccn1)Cc1ccccn1", "inhibition": "3.72% (inactive)"}, {"smiles": "C/C=C(\\C)C(=O)OC(C)(C)[C@H]1Cc2cc3ccc(=O)oc3cc2O1", "inhibition": "7.55% (inactive)"}, {"smiles": "CCC(c1nnc(SCC(=O)Nc2cc(Cl)ccc2C#N)n1C1CCCCC1)N(C)C", "note": "(centres undefined)", "inhibition": "5.01% (inactive)"}, {"smiles": "CCc1ccc(-c2cc(C(=O)O)c3ccccc3n2)s1", "inhibition": "-3.07% (inactive)"}, {"smiles": "CCCN(CCC)CCCNC(=O)c1cc2c(=O)[nH]c3ccccc3c2s1", "inhibition": "23.4% (inactive)"}, {"smiles": "O=C(Cc1ccc(Cl)cc1)SCc1ccccc1", "inhibition": "4.82% (inactive)"}, {"smiles": "O=C(NNC(=O)c1cc([N+](=O)[O-])ccc1Cl)c1cccnc1", "inhibition": "3.49% (inactive)"}, {"smiles": "O=c1[nH]c2ccc(S(=O)(=O)Nc3ccc(Br)cc3)cc2[nH]1", "inhibition": "0.44% (inactive)"}, {"smiles": "Cc1ccc(NCC(O)C(O)C(O)CO)cc1C", "note": "(centres undefined)", "inhibition": "9.4% (inactive)"}, {"smiles": "Cc1ccc(NCc2ccccc2O)cc1", "inhibition": "19.1% (inactive)"}, {"smiles": "Cc1ccc(NCCC#N)cc1C", "inhibition": "-10% (inactive)"}, {"smiles": "Cc1cccc(NCc2ccccc2O)c1", "inhibition": "13.2% (inactive)"}, {"smiles": "COc1ccc(C(CCc2ccc(C)o2)NC(=O)Nc2ccc(OC)cc2OC)cc1", "note": "(centres undefined)", "inhibition": "0.8% (inactive)"}, {"smiles": "C/C=C(\\C)C(=O)NCCN1C2=NC[C@@H](Cc3ccccc3)N2C[C@@H]1Cc1ccc(OC)cc1", "inhibition": "5.16% (inactive)"}, {"smiles": "Cc1ccc(O)c(/C=N/NC(=O)Cc2ccc(Cl)cc2)c1", "inhibition": "-8.7% (inactive)"}, {"smiles": "COC(=O)C1=C(C)N(Cc2ccccc2)C(=O)N[C@H]1CCc1ccccc1", "inhibition": "8.96% (inactive)"}, {"smiles": "CCOC(=O)C1CCCN(C2=NC(=O)/C(=C/c3ccc(OC)cc3)S2)C1", "note": "(centres undefined)", "inhibition": "8.26% (inactive)"}, {"smiles": "CCOC(=O)C1CCN(C2=NC(=O)/C(=C/c3ccc(Cl)cc3)S2)CC1", "inhibition": "7.83% (inactive)"}, {"smiles": "CCOC(=O)C1CCN(C2=NC(=O)/C(=C/c3ccc(OC)c(OC)c3)S2)CC1", "inhibition": "12.3% (inactive)"}, {"smiles": "COc1ccc(OC)c(/C=C2\\SC(N3CCCC(C)C3)=NC2=O)c1", "note": "(centres undefined)", "inhibition": "2.99% (inactive)"}, {"smiles": "COc1cccc(/C=C2\\SC(N3CCCC(C)C3)=NC2=O)c1OC", "note": "(centres undefined)", "inhibition": "10.3% (inactive)"}, {"smiles": "COc1ccccc1/C=C1\\SC(N2CCC(C)CC2)=NC1=O", "inhibition": "8.78% (inactive)"}, {"smiles": "CC1CCN(C2=NC(=O)/C(=C/c3cccc(O)c3)S2)CC1", "inhibition": "3.71% (inactive)"}, {"smiles": "CCOC(=O)C1CCCN(C2=NC(=O)/C(=C/c3ccc(OC)c(OC)c3)S2)C1", "note": "(centres undefined)", "inhibition": "7.19% (inactive)"}, {"smiles": "CSCCC(=O)N1C(C)CCCC1C(=O)O", "note": "(centres undefined)", "inhibition": "8.45% (inactive)"}, {"smiles": "COc1ccccc1-n1c(C)cc(/C=C2\\C(=N)N3N=C(CC(=O)N4CCOCC4)SC3=NC2=O)c1C", "inhibition": "13.5% (inactive)"}, {"smiles": "CCCN(CC(=O)Nc1ccccc1C)C(=O)Cc1cccs1", "inhibition": "9.22% (inactive)"}, {"smiles": "COC(=O)C1=C(CS(=O)(=O)c2ccc(Cl)cc2)NC(=O)NC1c1ccc(O)c(OC)c1", "note": "(centres undefined)", "inhibition": "0.39% (inactive)"}, {"smiles": "CC(C)(C)NC(=S)NNC(=O)c1ccc2ncccc2c1", "inhibition": "4.55% (inactive)"}, {"smiles": "O=C(NN=C1CCC(=NNC(=O)c2ccccn2)CC1)c1ccccn1", "inhibition": "10.4% (inactive)"}, {"smiles": "CCOC(=O)C1CCCN(C2=NC(=O)/C(=C/c3ccc(N(C)C)cc3)S2)C1", "note": "(centres undefined)", "inhibition": "3.86% (inactive)"}, {"smiles": "CCOc1ccc(/C=C2\\SC(N3CCCCC3)=NC2=O)cc1", "inhibition": "10.3% (inactive)"}, {"smiles": "Cc1ccsc1/C=N/NC(=O)C(O)c1ccccc1", "note": "(centres undefined)", "inhibition": "8.51% (inactive)"}, {"smiles": "S=C(NCc1ccco1)Nc1ccccc1", "inhibition": "3.49% (inactive)"}, {"smiles": "CCN(CC)S(=O)(=O)c1cccc(NC(=O)COC(=O)c2n[nH]c(=O)c3ccccc23)c1", "inhibition": "4.21% (inactive)"}, {"smiles": "COc1ccccc1C(=O)Nc1ccc(N2CCCCC2)cc1", "inhibition": "16.2% (inactive)"}, {"smiles": "COc1cccc(OC)c1C(=O)Nc1ccc(N2CCCC2)cc1", "inhibition": "19% (inactive)"}, {"smiles": "COc1cc(CNc2ccc(N3CCCC3)cc2)ccc1OCc1ccccc1F", "inhibition": "19.3% (inactive)"}, {"smiles": "COc1cccc(CNc2ccc(F)c(Cl)c2)c1OC", "inhibition": "6.64% (inactive)"}, {"smiles": "COc1cccc(CNc2ccc(S(N)(=O)=O)cc2)c1OC", "inhibition": "-0.0267% (inactive)"}, {"smiles": "COc1cccc(CNC2CCCCCCC2)c1OC", "inhibition": "20.3% (inactive)"}, {"smiles": "COc1ccc(CC(=O)Nc2cc(Cl)ccc2C(=O)O)cc1", "inhibition": "11% (inactive)"}, {"smiles": "O=C(CSc1nc2cc(Cl)ccc2s1)c1ccco1", "inhibition": "9.01% (inactive)"}, {"smiles": "COc1ccc(N2CCN(C(=O)c3ccccc3N(C)S(=O)(=O)c3ccc(C)cc3)CC2)cc1", "inhibition": "30.1% (inactive)"}, {"smiles": "O=C(O)c1cnc(-c2ccccc2)nc1Oc1ccccc1", "inhibition": "4.36% (inactive)"}, {"smiles": "Nc1nc2n(n1)C(=O)CC(c1ccccc1)N2", "note": "(centres undefined)", "inhibition": "-15.9% (inactive)"}, {"smiles": "CC(=O)Nc1ccc(S(=O)(=O)NC(C)C(=O)OCC(=O)Nc2ccc(F)cc2Cl)cc1", "note": "(centres undefined)", "inhibition": "4.68% (inactive)"}, {"smiles": "COc1ccc(NC(=O)[C@H](C)NC(N)=O)cc1S(=O)(=O)Nc1cc(C)ccc1Br", "inhibition": "9.93% (inactive)"}, {"smiles": "CC1CCN(c2ccc(C(F)(F)F)cc2N)CC1", "inhibition": "3.8% (inactive)"}, {"smiles": "O=S(=O)(c1ccc(N2CCOCC2)c(Cl)c1)N1CCOCC1", "inhibition": "2.67% (inactive)"}, {"smiles": "Nc1cc(Cl)ccc1N1CCOCC1", "inhibition": "2.6% (inactive)"}, {"smiles": "Nc1cc(Cl)ccc1N1CCCCC1", "inhibition": "1.75% (inactive)"}, {"smiles": "Nc1cc(Cl)ccc1N1CCCCCC1", "inhibition": "-8.8% (inactive)"}, {"smiles": "CC(=O)Nc1cc(C(F)(F)F)ccc1N1CCOCC1", "inhibition": "2.07% (inactive)"}, {"smiles": "O=C(CN(c1ccccc1)S(=O)(=O)c1ccc(Cl)cc1)Nc1cccnc1", "inhibition": "-2.54% (inactive)"}]}]}
